# The OligoGym collection
# Target: HSPA1A
# Assay: pooled miR-30 sensor sort-seq; sequence = guide strand
# Settings: shRNA
# Further: reference of the scale not given here.
row,Sequence,sensor-assay potency score (higher = more potent)
1,TTCAACATTGCAAACACAGGAA,0.422
2,ATCTCTGCATGTAGAAACCGGA,-0.989
3,TTGTCGGCCTCGCTGATCTTGC,-1.46
4,TACTAGGAAATGCAAAGTCTTG,-1.4
5,TGCAAAGTCTTGAAGCTCCAAA,-0.87
6,TAAAAAGAAGAAATAGTCGTAA,0.289
7,TTGACACTTGTCCAGCACCTTC,-1.05
8,TTAAAAAGAAGAAATAGTCGTA,0.533
9,TCAACATTGCAAACACAGGAAA,-1.05

# Target: HSPA1L
# Assay: as above
# Settings: shRNA
row,Sequence,sensor-assay potency score (higher = more potent)
1,AACTTAGTCAATACCATCGAAG,-0.727
2,TAGGGTTACACATCTGCTCCAA,0.367
3,TAGAGTTTTGTGATGATAGGGT,0.798
4,TTAGTCAATACCATCGAAGAGA,-1.19
5,TTGGTTGTCAGAGTAGGTGGTG,0.316
6,TTTCTCAGCATCCAGAACCATG,-1.49
7,TTCTTAGCACATTAAGTCCAGC,-0.826
8,TAATCTTGCCCTTCAAACCTTC,-0.52
9,TTTATATTTCTCAGCATCCAGA,-0.719
10,TTTATCAGACTCACTAATCTTG,0.0614
11,TTCTCTTATGATCAAACTCATC,-1.68
12,TAAGTCCAGCAATCACACCTGC,-0.0929

# Target: IBTK
# Assay: as above
# Settings: shRNA
row,Sequence,sensor-assay potency score (higher = more potent)
1,TAACACAGACTGTAGCTCCATC,-0.515
2,TAGCATAGCAGCATTCTTCAGG,-0.0417
3,TAAGCCAATCTAACACTCCTTT,0.0727
4,TAAACTGTAAACAAGACAGTTT,-0.0719
5,TTCTTGAACATAGTTTCCGAAT,-1.25
6,TAAACAGCTTCTCTAGTCCATA,-1.24
7,TTGAGCTTGATTACTTTTGTAA,0.24
8,TCTTCTTGCACTGATAGTCTGC,-0.142
9,TTATCTTGAATATACAGACTAA,-0.465
10,TTTGCTTTCTTGAACATAGTTT,-0.494
11,TAATACAACAGTATGATCCTTA,1.02
12,TTGCACTATACATTGCTGCAAA,-0.722

# Target: ICAM4
# Assay: as above
# Settings: shRNA
row,Sequence,sensor-assay potency score (higher = more potent)
1,TTCATAGCTAGGCACTTGCATA,-1.17
2,TAGCCCACCGGGAACACTGTAG,-0.579
3,TTGTAGGCGGTGATCCTGGAGG,-1.08
4,TGCACAGCCACGAACTCCGGGC,-1.29
5,TTTTTCTCGCTCAGCCGGCATA,-1.31
6,TTTTCCTGCGCAGGTCACGAGG,-1.77
7,TAGCTAGGCACTTGCATAGGTA,-0.927
